According to PubChem BioAssay (Tox21):
Results filed as inconclusive are left out. Where a call stands in place of a potency, no number is given. Active and inactive are the calls of the source. Calls come from the whole dose curve; as a rule, active = well fitted inhibition curve with a large enough effect in the repeat runs; inconclusive = weak or mixed curves; inactive = no such curve, though single readings can be large or run the other way.

molecular target: Cytochrome P450 2C19 (Homo sapiens) (UniProt P33261); experiment: Cytochrome P450 Family 2 Subfamily C Member 19 (CYP2C19) small molecule antagonists: luciferase reporter qHTS assay (AID 1671197); conditions: P450-Glo CYP2C19 enzyme, luciferin luminescence, 1 h; series mostly up to 115 µM; note: nearly all actives have a fitted effect of over 65% in size
Sequence (P33261 whole entry, looked up): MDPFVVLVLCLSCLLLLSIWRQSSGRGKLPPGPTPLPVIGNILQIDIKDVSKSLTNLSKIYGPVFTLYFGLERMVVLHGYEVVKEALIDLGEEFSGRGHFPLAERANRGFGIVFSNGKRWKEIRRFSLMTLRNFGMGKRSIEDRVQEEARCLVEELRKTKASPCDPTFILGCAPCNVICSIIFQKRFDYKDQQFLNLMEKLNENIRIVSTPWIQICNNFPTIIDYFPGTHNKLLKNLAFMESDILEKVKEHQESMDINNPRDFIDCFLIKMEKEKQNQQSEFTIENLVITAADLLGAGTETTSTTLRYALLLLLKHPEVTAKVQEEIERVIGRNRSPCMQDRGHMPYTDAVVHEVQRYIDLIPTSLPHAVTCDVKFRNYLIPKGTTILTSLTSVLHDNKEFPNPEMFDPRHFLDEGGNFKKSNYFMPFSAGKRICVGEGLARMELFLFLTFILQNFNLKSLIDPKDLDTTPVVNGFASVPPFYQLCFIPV
Outline: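 P450-Glo CYP2C19 screening system; proluciferin substrate; DMSO compound stocks; 10 min RT preincubation; NADPH regeneration, 1 h at 37C; luciferin detection reagent, 20 min RT; luminescence as RLU.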
Potency is the fitted concentration of half-maximal effect.

SMILES | Potency | activity change, negative = inhibition
NC(N)=NS(=O)(=O)c1ccc(N)cc1 | inactive | –
CO[Si](OC)(OC)OC | inactive | –
OCCN1C[C@H](O)[C@@H](O)[C@H](O)[C@H]1CO | inactive | –
COc1cc(C)cc(O)c1 | inactive | –
C=CC(=O)OCCCCCC | inactive | –
CC(C)(O)Cc1ccccc1 | inactive | –
C=CCOCC(O)CS(=O)(=O)O (stereo not drawn) | 80.8 µM (active) | –
OC[C@H]1O[C@@H]2O[C@H]3[C@H](O)[C@@H](O)[C@@H](O[C@H]4[C@H](O)[C@@H](O)[C@@H](O[C@H]5[C@H](O)[C@@H](O)[C@@H](O[C@H]6[C@H](O)[C@@H](O)[C@@H](O[C@H]7[C@H](O)[C@@H](O)[C@@H](O[C@H]8[C@H](O)[C@@H](O)[C@@H](O[C@H]9[C@H](O)[C@@H](O)[C@@H](O[C@H]1[C@H](O)[C@H]2O)O[C@@H]9CO)O[C@@H]8CO)O[C@@H]7CO)O[C@@H]6CO)O[C@@H]5CO)O[C@@H]4CO)O[C@@H]3CO | inactive | –
CCCCC=O | 71 µM (active) | –
CCCCCC[C@@H](CCC)C(=O)O | inactive | –
CC(=O)c1ccc(C)cc1 | inactive | –
NC(=O)CCCCC1CCSS1 (stereo not drawn) | inactive | –
Cc1ccc(N)cc1[N+](=O)[O-] | inactive | –
CCCCNc1ccccc1 | inactive | –
CC(=O)NC(Cc1ccccc1)C(=O)O (stereo not drawn) | inactive | –
C=C(C)[C@@H]1CCC2=CC(=O)C[C@@H](C)[C@]2(C)C1 | 6.33 µM (active) | –
CNC(=O)c1c(I)c(NC(=O)CCCCC(=O)Nc2c(I)c(C(=O)O)c(I)c(C(=O)NC)c2I)c(I)c(C(=O)O)c1I | inactive | –
COC(=O)CCCC(=O)O | inactive | –
Oc1ccc2c(c1)OC[C@@H](N1CCC(O)(c3ccc(F)cc3)CC1)[C@H]2O | 3.89 µM (active) | –

SMILES | Potency | activity change, negative = inhibition
Cc1nccn1CC1CCc2c(c3ccccc3n2C)C1=O (stereo not drawn) | inactive | –
OCc1ccccn1 | inactive | –
CCCCCCOC(=O)CC(CC(=O)OCCCCCC)(OC(=O)CCC)C(=O)OCCCCCC | 39.9 µM (active) | –
CN(C)N=Nc1ccccc1 | inactive | –
C=C(C)C(=O)OCCCCCCCCCCCCCCCCCC | – | -16.6% [at 23.6 µM] (inactive)
COc1ccc(NC(C)=O)cc1 | inactive | –
OCCCCCCO | 12.8 µM (active) | –
c1cc(CN2CCCCC2)cc(OCCCNc2nc3ccccc3s2)c1 | inactive | –
C=CCSCC1Nc2cc(Cl)c(S(N)(=O)=O)cc2S(=O)(=O)N1 (stereo not drawn) | inactive | –
CC(C)CCCCCCN | inactive | –
CCN(CC)C(=O)c1ccc(O)c(OC)c1 | inactive | –
CCCCOCC(C)OCC(C)O (stereo not drawn) | inactive | –
CC(C)c1ccc2oc3nc(N)c(C(=O)O)cc3c(=O)c2c1 | 15.5 µM (active) | –
CC(C)[C@H](N)C(=O)OCCOCn1cnc2c(=O)[nH]c(N)nc21 | inactive | –
COC(=O)C1=C(C)NC(C)=C(C(=O)OCC(C)=O)C1c1ccccc1[N+](=O)[O-] (stereo not drawn) | 5.49 µM (active) | –
CC(C)[N+](C)(C)CC(O)COc1cccc2ccccc12 (stereo not drawn) | inactive | –
CCCCc1ccc(N)cc1 | 39.9 µM (active) | –
CCOC(=O)Cn1c(=O)sc2cccc(Cl)c21 | 7.96 µM (active) | –

molecular target: Cytochrome P450 2C9 (Homo sapiens) (UniProt P11712); experiment: Cytochrome P450 Family 2 Subfamily C Member 9 (CYP2C9) small molecule antagonists: luciferase reporter qHTS assay (AID 1671198); conditions: P450-Glo CYP2C9 enzyme assay, luciferin luminescence; series mostly up to 115 µM; note: nearly all actives have a fitted effect of over 50% in size
Sequence (P11712 whole entry, looked up): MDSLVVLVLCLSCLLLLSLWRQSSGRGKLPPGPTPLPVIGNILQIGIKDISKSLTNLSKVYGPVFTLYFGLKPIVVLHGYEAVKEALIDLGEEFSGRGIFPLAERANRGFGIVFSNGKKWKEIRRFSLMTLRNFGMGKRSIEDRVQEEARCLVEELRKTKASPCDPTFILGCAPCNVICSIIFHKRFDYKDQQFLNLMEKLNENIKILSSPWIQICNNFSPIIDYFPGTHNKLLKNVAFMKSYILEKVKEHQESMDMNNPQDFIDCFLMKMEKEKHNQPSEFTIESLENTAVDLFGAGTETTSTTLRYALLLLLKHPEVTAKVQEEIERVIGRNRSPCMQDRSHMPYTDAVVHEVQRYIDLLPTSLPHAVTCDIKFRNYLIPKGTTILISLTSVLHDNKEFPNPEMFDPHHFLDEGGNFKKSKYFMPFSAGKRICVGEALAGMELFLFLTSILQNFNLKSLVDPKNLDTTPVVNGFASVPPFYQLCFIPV
Outline: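 Enzyme-substrate mix preincubated with compound 10 min at room temperature; reaction started with NADPH regeneration solution, 1 h 37C. Luminescent luciferin product read after 20 min detection reagent.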

SMILES | Potency | activity change, negative = inhibition
NC(N)=NS(=O)(=O)c1ccc(N)cc1 | inactive | –
CO[Si](OC)(OC)OC | inactive | –
OCCN1C[C@H](O)[C@@H](O)[C@H](O)[C@H]1CO | inactive | –
COc1cc(C)cc(O)c1 | inactive | –
C=CC(=O)OCCCCCC | inactive | –
CC(C)(O)Cc1ccccc1 | inactive | –
C=CCOCC(O)CS(=O)(=O)O (stereo not drawn) | inactive | –
OC[C@H]1O[C@@H]2O[C@H]3[C@H](O)[C@@H](O)[C@@H](O[C@H]4[C@H](O)[C@@H](O)[C@@H](O[C@H]5[C@H](O)[C@@H](O)[C@@H](O[C@H]6[C@H](O)[C@@H](O)[C@@H](O[C@H]7[C@H](O)[C@@H](O)[C@@H](O[C@H]8[C@H](O)[C@@H](O)[C@@H](O[C@H]9[C@H](O)[C@@H](O)[C@@H](O[C@H]1[C@H](O)[C@H]2O)O[C@@H]9CO)O[C@@H]8CO)O[C@@H]7CO)O[C@@H]6CO)O[C@@H]5CO)O[C@@H]4CO)O[C@@H]3CO | inactive | –
CCCCC=O | 79.6 µM (active) | –
CCCCCC[C@@H](CCC)C(=O)O | 34.7 µM (active) | –
CC(=O)c1ccc(C)cc1 | inactive | –
NC(=O)CCCCC1CCSS1 (stereo not drawn) | inactive | –
Cc1ccc(N)cc1[N+](=O)[O-] | 35.8 µM (active) | –
CCCCNc1ccccc1 | inactive | –
CC(=O)NC(Cc1ccccc1)C(=O)O (stereo not drawn) | inactive | –
C=C(C)[C@@H]1CCC2=CC(=O)C[C@@H](C)[C@]2(C)C1 | 39.9 µM (active) | –
CNC(=O)c1c(I)c(NC(=O)CCCCC(=O)Nc2c(I)c(C(=O)O)c(I)c(C(=O)NC)c2I)c(I)c(C(=O)O)c1I | inactive | –
COC(=O)CCCC(=O)O | inactive | –

SMILES | Potency | activity change, negative = inhibition
Oc1ccc2c(c1)OC[C@@H](N1CCC(O)(c3ccc(F)cc3)CC1)[C@H]2O | 13.8 µM (active) | –
Cc1nccn1CC1CCc2c(c3ccccc3n2C)C1=O (stereo not drawn) | inactive | –
OCc1ccccn1 | inactive | –
CCCCCCOC(=O)CC(CC(=O)OCCCCCC)(OC(=O)CCC)C(=O)OCCCCCC | 31.7 µM (active) | –
CN(C)N=Nc1ccccc1 | inactive | –
C=C(C)C(=O)OCCCCCCCCCCCCCCCCCC | – | -1.15% [at 23.6 µM] (inactive)
COc1ccc(NC(C)=O)cc1 | inactive | –
OCCCCCCO | 40.4 µM (active) | –
c1cc(CN2CCCCC2)cc(OCCCNc2nc3ccccc3s2)c1 | inactive | –
CC(C)CCCCCCN | inactive | –
CCN(CC)C(=O)c1ccc(O)c(OC)c1 | inactive | –
CCCCOCC(C)OCC(C)O (stereo not drawn) | inactive | –
CC(C)c1ccc2oc3nc(N)c(C(=O)O)cc3c(=O)c2c1 | 13.8 µM (active) | –
CC(C)[C@H](N)C(=O)OCCOCn1cnc2c(=O)[nH]c(N)nc21 | inactive | –
COC(=O)C1=C(C)NC(C)=C(C(=O)OCC(C)=O)C1c1ccccc1[N+](=O)[O-] (stereo not drawn) | 13.8 µM (active) | –
CC(C)[N+](C)(C)CC(O)COc1cccc2ccccc12 (stereo not drawn) | inactive | –
CCCCc1ccc(N)cc1 | 44.8 µM (active) | –
CCOC(=O)Cn1c(=O)sc2cccc(Cl)c21 | 10 µM (active) | –
